Measured values: PubChem BioAssay AID1159580 (chemical genetic matrix, 2015)
Among all 5,500 compounds or so, about 2,000 (36%) were called active. Not shown: some 18% with an inconclusive outcome. No stated cut-off is given here; in the data, active means normalized growth mostly below about 0.91 (no sharp cut-off); inconclusive means no clear call, values can overlap the other calls; inactive means mostly above about 0.92. The list shows a part of the results.

Test: chemical genetic growth profiling, strain panel (AID 1159580);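 further: tested at 20 µM; growth read once vehicle control cultures reached saturation at 30 °C; 1 = growth at the plate median or of vehicle wells; lower values mean less growth of the strain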
Settings: S. cerevisiae deletion strains, growth OD

Measured: normalized growth

Nc1ccc(C(=O)Oc2ccccc2)c(O)c1
inactive: locus YJR043C, strain POL32, active compounds read low 0.932 | locus YJR066W, strain TOR1, active compounds read low 0.893 | locus YKL009W, strain mrt4, active compounds read low 0.894 | locus YKL160W, strain elf1, active compounds read low 0.942 | locus YKL190W, strain CNB1, active compounds read low 0.939 | locus YKR091W, strain srl3, active compounds read low 0.948 | locus YLL001W, strain dnm1, active compounds read low 0.951 | locus YLL026W, active compounds read low 0.943 | locus YLL041C, strain sdh2, active compounds read low 0.929 | locus YLR027C, strain aat2, active compounds read low 0.927 | locus YLR058C, strain SHM2, active compounds read low 0.909 | locus YLR113W, strain HOG1, active compounds read low 0.862 | locus YLR221C, strain rsa3, active compounds read low 0.932 | locus YLR258W, strain gsy2, active compounds read low 0.948 | locus YLR342W, strain FKS1, active compounds read low 0.915 | locus YLR357W, strain rsc2, active compounds read low 0.919 | locus YLR370C, strain arc18, active compounds read low 0.927 | locus YLR384C, strain iki3, active compounds read low 0.962 | locus YML016C, strain PPZ1, active compounds read low 0.924 | locus YMR058W, strain fet3, active compounds read low 0.929 | locus YMR125W, strain sto1, active compounds read low 0.942 | locus YMR129W, active compounds read low 0.946 | locus YMR231W, strain pep5, active compounds read low 0.983 | locus YNL067W, strain RPL9B, active compounds read low 0.867 | locus YNL128W, strain TEP1, active compounds read low 0.905 | locus YNL153C, strain GIM3, active compounds read low 0.905 | locus YNL183C, strain NPR1, active compounds read low 0.859 | locus YNL209W, strain ssb2, active compounds read low 0.955 | locus YNL248C, strain rpa49, active compounds read low 0.923 | locus YNL250W, strain rad50, active compounds read low 0.95 | locus YNL322C, strain KRE1 (second series), active compounds read low 0.942 | locus YNR049C, strain mso1, active compounds read low 0.933 | locus YOL012C, strain htz1 1.98 | locus YOR001W, strain rrp6, active compounds read low 0.92 | locus YOR061W, strain CKA2, active compounds read low 0.928 | locus YOR069W, strain VPS5, active compounds read low 0.95 | locus YOR070C, strain gyp1, active compounds read low 0.937 | locus YOR080W, strain dia2, active compounds read low 0.961 | locus YOR083W, strain WHI5, active compounds read low 0.93 | locus YOR106W, strain vam3, active compounds read low 0.878 | locus YOR231W, strain MKK1, active compounds read low 0.923 | locus YOR265W, strain rbl2, active compounds read low 0.931 | locus YOR290C, strain snf2, active compounds read low 0.885 | locus YPL051W, strain arl3, active compounds read low 0.938 | locus YPL078C, strain atp4, active compounds read low 0.929 | locus YPL106C, strain sse1, active compounds read low 0.965 | locus YPL240C, strain hsp82, active compounds read low 0.953 | locus YPL256C, strain CLN2, active compounds read low 0.904
active: locus YJR075W, strain HOC1, active compounds read low 0.84 | locus YKL068W, active compounds read low 0.93 | locus YKL085W, strain MDH1 (second series), active compounds read low 0.914 | locus YKL085W, strain MDH1, active compounds read low 0.914 | locus YKR001C, strain vps1, active compounds read low 0.672 | locus YKR026C, strain gcn3, active compounds read low 0.896 | locus YLR039C, strain RIC1, active compounds read low 0.346 | locus YLR102C, strain apc9, active compounds read low 0.917 | locus YLR262C, strain YPT6 (second series), active compounds read low 0.558 | locus YLR262C, strain YPT6, active compounds read low 0.352 | locus YLR268W, strain sec22, active compounds read low 0.861 | locus YLR320W, strain mms22, active compounds read low 0.797 | locus YLR330W, strain CHS5, active compounds read low 0.876 | locus YLR342W, strain FKS1 (second series), active compounds read low 0.662 | locus YLR371W, strain rom2, active compounds read low 0.77 | locus YLR418C, strain cdc73, active compounds read low 0.453 | locus YML032C, strain rad52, active compounds read low 0.774 | locus YML120C, strain ndi1, active compounds read low 0.904 | locus YML124C, strain tub3, active compounds read low 0.904 | locus YMR078C, strain ctf18, active compounds read low 0.861 | locus YMR205C, strain PFK2, active compounds read low 0.861 | locus YMR223W, strain ubp8, active compounds read low 0.825 | locus YMR307W, strain GAS1, active compounds read low 0.402 | locus YNL071W, strain lat1, active compounds read low 0.786 | locus YNL233W, strain BNI4, active compounds read low 0.788 | locus YNL271C, strain bni1, active compounds read low 0.918 | locus YNL298W, strain CLA4, active compounds read low 0.908 | locus YNL307C, strain MCK1, active compounds read low 0.323 | locus YNR052C, strain pop2, active compounds read low 0.883 | locus YOL147C, strain pex11, active compounds read low 0.767 | locus YOR136W, strain idh2, active compounds read low 0.919 | locus YOR144C, strain elg1, active compounds read low 0.888 | locus YOR184W, strain ser1, active compounds read low 0.504 | locus YOR270C, strain vph1, active compounds read low 0.732 | locus YOR316C, strain cot1, active compounds read low 0.918 | locus YPR119W, strain clb2, active compounds read low 0.91 | locus YPR141C, strain kar3, active compounds read low 0.896 | locus YPR163C, strain tif3, active compounds read low 0.71 | locus YPR167C, strain met16, active compounds read low 0.885 | strain wtn01, active compounds read low 0.751
